Source: PubChem BioAssay (National Center for Advancing Translational Sciences (NCATS))
Hits are enriched below; roughly 2.8% of the tested compounds scored in any of these assays.
Pol iota inh: blocks human DNA polymerase iota activity; Pol iota fluorescent replication assay, 10 min; Q9UNA4; Potency, µM (doses to about 115 µM), inactives show top-dose activity, negative = inhibition, usual class: inhibitors; AID 588590; actives 1% (n = 390,000); note: potency is the fitted concentration of half-maximal effect
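Pol iota at 10 nM preincubated 15 min with compounds at room temperature; reaction started with fluorescent substrate, 50 nM final. Fluorescence read kinetically at 0 and 10 min; buffer-only wells as negative control.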
POLB inh: inhibitors of human DNA polymerase beta; P06746; Pol beta primer extension/strand displacement, fluorescence kinetic; Potency, µM (series often up to 114 µM), for the others: at the highest dose activity change, negative = inhibition, actives largely listed as inhibitors; actives 1.3% (n = 340,000); AID 485314; note: potency is the fitted concentration of half-maximal effect; % is set by controls: 0 for no effect and ±100 for the full control effect
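Pol beta (10 nM) was preincubated with compound for 15 min at room temperature. The reaction was then started with 50 nM substrate and read immediately and after a further 10 min at room temperature.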
PI5P4K alpha inh: blocks human PI5P4K alpha kinase activity; P48426; PI5P4Kalpha enzyme, ADP-Glo luminescence, 60 min; hits give low values; max response, %; actives 1.2% (n = 330,000); AID 652105; active = max response of -50% or lower; inconclusive = between -30% and -50%; inactive = -30% or higher; note: value at the top dose of about 77 µM; % is set by controls: 0 for no effect and ±100 for the full control effect
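Controls without substrate or without enzyme flank wells where PI5P4Kalpha converts substrate using 5 microM ATP (final). Incubation lasts 60 minutes at room temperature; ADP formed is read by ADP-Glo luminescence.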
Pol kappa inh-1: DNA polymerase kappa (human) inhibition | purified Pol kappa, fluorescent DNA synthesis assay, 10 min | Potency, µM (highest dose often 107 µM), without a hit: top-dose activity, negative = inhibition, actives largely listed as inhibitors | actives 0.53% (n = 400,000) | AID 588579 | Q9UBT6; note: potency is the fitted concentration of half-maximal effect; % is set by controls: 0 for no effect and ±100 for the full control effect
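Readout: fluorescence, taken kinetically at 0 and 10 min. Conditions: 10 nM Pol kappa, 15 min RT compound preincubation, 50 nM substrate final. Controls: enzyme-free buffer wells.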
WRN inhibitor: inhibitors of human WRN helicase; Q14191; WRN helicase unwinding, fluorescent forked duplex, kinetic; Potency, µM (doses to about 114 µM), without a hit: top-dose activity change, negative = inhibition, usual class: inhibitors; actives 0.46% (n = 360,000); AID 651768; note: potency is the fitted concentration of half-maximal effect; % is set by controls: 0 for no effect and ±100 for the full control effect; nearly all actives have a fitted effect of over 55% in size
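Kinetic red-fluorescence monitoring (525/598 nm) tracks WRN helicase activity after 100 nM fluorophore-quencher forked duplex and 2 mM ATP are added to 20 nM enzyme pretreated 15 min at room temperature with compound.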
Pol eta inh-1: blocks human DNA polymerase eta activity | Q9Y253 | recombinant Pol eta, fluorescent DNA replication assay | Potency, µM (titrated, usually from 114 µM), for the others: top-dose activity change, negative = inhibition, actives largely listed as inhibitors | actives 1.2% (n = 390,000) | AID 588591; note: potency is the fitted concentration of half-maximal effect; % is set by controls: 0 for no effect and ±100 for the full control effect
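Pol eta at 10 nM preincubated with compounds 15 min at room temperature; reaction started with fluorescent substrate (50 nM final) and read kinetically at 0 and 10 min.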
Pol iota confirm: Inhibitors of human DNA polymerase iota, confirmation; shares compounds with Pol kappa inh-1; Pol iota primer extension, TAMRA/BHQ fluorescence; Potency, µM, most hits filed as inhibitors; actives 77% (n = 1,500); AID 720496; note: potency is the fitted concentration of half-maximal effect
Pol kappa inh-2: confirmation of human DNA polymerase kappa inhibitors. shares compounds with Pol eta inh-1. Potency, µM, hits mostly inhibitors. purified Pol-kappa, fluorescent strand-displacement substrate. AID 720501. actives 76% (n = 920); note: potency is the fitted concentration of half-maximal effect
Pol eta inh-2: Pol eta (human) inhibition, cherry-pick confirmation; shares compounds with Pol eta inh-1; Pol eta primer extension, TAMRA/BHQ fluorescence, 10 min; Potency, µM, most hits filed as inhibitors; actives 64% (n = 2,600); note: potency is the fitted concentration of half-maximal effect
The depositor's hits bear a star; ? = inconclusive; / = not tested or not shown; [ ] = dose if it differs, or a comment. Unless noted, calls come from the whole dose curve; as a rule, active = well fitted curve in the direction sought with a large enough effect; inconclusive = small, poorly fitted or top-dose-only effect, or another doubt; inactive = no such curve, though single readings can be large; an effect the other way counts as inactive or inconclusive.

SMILES | Pol iota inh | POLB inh | PI5P4K alpha inh | Pol kappa inh-1 | WRN inhibitor | Pol eta inh-1 | Pol iota confirm | Pol kappa inh-2 | Pol eta inh-2
S=c1[nH]nc(-c2cc(-c3ccccc3)n[nH]2)n1/N=C/C=C/c1ccco1 | 14µM* | 22µM* | -96* | 50µM* | ? | 22µM* | ? | 24* | 30*
CCC(C(=O)O)N1C(=O)/C(=C/C(C)=C/c2ccccc2)SC1=S (stereo unspecified) | ? | -11% | -2 | -11% | -25% | -18% | / | / | /
Cc1cccc2c1NC(=O)C2=O | 8.9µM* | / | -17 | 50µM* | 28µM* | 8.9µM* | 42* | 15* | 17*
CN(C)c1ccc(-c2ccc3c(=O)c4ccccc4n(C)c3c2)cn1 | ? | ? | ? | -6% | -18%[11.6 µM] | 20µM* | ? | / | ?
CCOc1ccc2[nH]c(=O)c(CN(Cc3ccco3)Cc3nnnn3Cc3ccccc3)cc2c1 | -16% | -18% | / | -12% | -19% | -9% | / | / | /
Cc1cc(/C=N/NC(=O)C(O)(c2ccccc2)c2ccccc2)c(C)n1-c1cccc(C(=O)O)c1 | 16µM* | 16µM* | -51* | ? | ? | 10µM* | 34* | / | 15*
CCOC(=O)C1=C(COC(=O)/C=C/c2ccco2)NC(=O)NC1C (stereo unspecified) | 14µM* | / | -54* | 50µM* | ? | 11µM* | 19* | / | 27*
C=C(C)C(=O)Nc1cccc(C2=NOC3(C2)C[C@H](C(N)=O)N(C(=O)c2ccccc2C(=O)c2ccccc2)C3)c1 (stereo partly specified) | 45µM* | 8.9µM* | -26 | ? | ? | 5.6µM* | 47* | / | 19*
CC1(C)CCC(c2ccc(Cl)cc2)=C(CN2CCN(c3ccc(C(=O)NS(=O)(=O)c4ccc(N[C@H](CCN5CCOCC5)CSc5ccccc5)c(S(=O)(=O)C(F)(F)F)c4)cc3)CC2)C1 | 40µM* | / | / | 45µM* | / | / | 67* | ? | ?
Cc1ccc(NC(=O)c2cc(S(=O)(=O)N3CCCC3)cn2C)cc1C | 22% | -1% | 1 | 10% | 4% | -4% | / | / | /
O=C1/C(=C/c2ccco2)SC(=S)N1CC1CCCO1 (stereo unspecified) | 22µM* | 13µM* | ? | 89µM* | ? | 50µM* | ? | 42* | 67*
O=C(COc1ccccc1[N+](=O)[O-])Nc1ccc(NC(=O)c2cc3ccccc3o2)cc1 | ? | -18% | -13 | 1% | -33% | ? | / | / | /
O=c1c2cc(O)c(O)cc2oc2cc(O)c(C3OC(CO)C(O)C(O)C3O)c(O)c12 (stereo unspecified) | ? | / | 1 | 4µM* | -17% | 8.9µM* | 15* | 7.5* | 19*
Cn1c(CSCc2ccccc2)nnc1SCC(=O)Nc1nccs1 | 14% | -10% | 0 | -11% | -10% | -2% | / | / | /
COc1ccc(/C=C/C(=O)c2cc(C(=O)/C=C/c3ccc(OC)cc3)c(O)cc2O)cc1 | 3% | / | / | 6% | / | / | / | / | /
O=c1nc2s/c(=C\c3ccco3)c(=O)n2nc1Cc1ccc(F)cc1 | 10µM* | 2.8µM* | -56* | 20µM* | 50µM* | 7.1µM* | 38* | / | 30*
COc1ccc(N2Cc3cccc(C(=O)Nc4cccc(F)c4)c3C2=O)cc1 | 79µM* | 14µM* | / | ? | / | / | 38* | 12* | 76*
O=C(O)/C=C1\NC(=O)c2ccccc21 | -4% | 13% | -21 | -10% | 2% | 4% | / | / | /
